Assay outcomes (PubChem)
Only some compounds are listed: those with a hit (about 1.3% of all), similar ones and a draw of the others.
BJeLR viability: BJeLR cell viability loss | BJeLR (HRASV12) viability, CellTiter-Glo ATP luminescence, 48 h | inhibition, % (no concentration beside the values) | 300,000 tested, 0.17% active; in the data active = inhibition above about 50%
Sa ugtP lethal: kills S. aureus RN4220 lacking UgtP; S. aureus RN4220 ugtP deletion, OD600 growth, 16 h; growth inhibition, % (test concentration not listed); 330,000 tested, 0.54% active; in the data active = growth inhibition above about 68%;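 also: plate controls were untreated wells for no effect and antibiotic for full effect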
Sa RN4220 lethal: kills Staphylococcus aureus RN4220; S. aureus RN4220 growth, OD600, 16 h; inhibition, % (no concentration beside the values); 330,000 tested, 0.33% active; in the data active = inhibition above about 85%;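 also: plate controls were untreated cells for no effect and reference antibiotic for full effect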
PfHsp40 rescue: rescue of PfHsp40-mediated yeast toxicity; AID 504582; growth rescue, % at 12.5 µM; 340,000 tested, 0.68% active; S. cerevisiae expressing PfHsp40, growth rescue, ATP luminescence; in the data active = growth rescue above about 28%, passing the limit was not always enough;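 also: yeast W303a lacking pdr1 and pdr3 grown in galactose medium; growth measured after three days at 30 °C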
SARS 3CLpro inh: SARS-CoV 3CLpro protease inhibition | 290,000 tested, 0.14% active | inhibition, % at 6 µM | AID 1706 | recombinant SARS-CoV 3CLpro, quenched FRET peptide cleavage | P0C6X7; in the data active = inhibition above about 12%
Active calls of the source: *.

What do the screens show for `CC(C(=O)N1CCN(C(=O)OC(C)(C)C)CC1)n1cc(CCC(=O)O)nn1` (stereo unspecified)?
Sa ugtP lethal: 1; Sa RN4220 lethal: 3

What do the screens show for `O=C(O)c1ccc2[nH]c3c(c2c1)CCCC3`?
BJeLR viability: 3; Sa ugtP lethal: -5; Sa RN4220 lethal: 1; PfHsp40 rescue: 35*; SARS 3CLpro inh: -2

What do the screens show for `FCCCOc1ccc(-c2ccnc(-c3ccccc3)n2)cc1`?
BJeLR viability: -5; Sa ugtP lethal: 26; Sa RN4220 lethal: -5; PfHsp40 rescue: 7; SARS 3CLpro inh: 1

How did COc1ccc(N(Cc2ccccc2)C(=O)c2ccccc2[N+](=O)[O-])cc1 do in these assays?
BJeLR viability: 6; Sa ugtP lethal: 2; Sa RN4220 lethal: 6; PfHsp40 rescue: 0; SARS 3CLpro inh: 5

Results for Cc1cccc(NC(=S)NN2CCN(C)CC2)c1C ?
BJeLR viability: -5; Sa ugtP lethal: -1; Sa RN4220 lethal: -1; PfHsp40 rescue: -1; SARS 3CLpro inh: 0

Results for Cc1ccc(C(NC(N)=O)c2ccccc2)cc1 (stereo unspecified) ?
BJeLR viability: -5; Sa ugtP lethal: 8; Sa RN4220 lethal: 1; PfHsp40 rescue: -1; SARS 3CLpro inh: -1

Results for Cc1nc2ccccc2c(=O)n1NC(=O)COc1ccccc1 ?
BJeLR viability: -3; Sa ugtP lethal: 0; Sa RN4220 lethal: 2; PfHsp40 rescue: 0; SARS 3CLpro inh: 2

Results for CC1CCC(C(C)C)C(OC(=O)C[n+]2cccc(C(N)=O)c2)C1 (stereo unspecified) ?
BJeLR viability: -1; Sa ugtP lethal: -1; Sa RN4220 lethal: 0; PfHsp40 rescue: 0; SARS 3CLpro inh: 1

What do the screens show for `Cc1occc1C(=O)N/N=C/c1ccc2c(c1)OCO2`?
BJeLR viability: 64*; PfHsp40 rescue: -1; SARS 3CLpro inh: -1

Results for CCCCn1c(O)c(/C=C/C=C/C=Nc2ccccc2)sc1=S ?
BJeLR viability: 39; Sa ugtP lethal: -3; Sa RN4220 lethal: -7; PfHsp40 rescue: 42*; SARS 3CLpro inh: -5

Results for Cc1cc(C)c2nc(NNC(=O)c3ccc(S(=O)(=O)N4CCCCC4)cc3)sc2c1 ?
BJeLR viability: 14; Sa ugtP lethal: -2; Sa RN4220 lethal: 2; PfHsp40 rescue: 0; SARS 3CLpro inh: -2

Results for Oc1ccc(-c2csc(-c3c[nH]c4ccccc34)n2)c(O)c1 ?
BJeLR viability: 9; Sa ugtP lethal: -37; Sa RN4220 lethal: -3; PfHsp40 rescue: 9; SARS 3CLpro inh: 3

What do the screens show for `CC(=O)NC1=NN(C(C)=O)C(c2cccs2)S1` (stereo unspecified)?
BJeLR viability: -3; Sa ugtP lethal: -1; Sa RN4220 lethal: 4; PfHsp40 rescue: 40*; SARS 3CLpro inh: 0

How did O=c1cc(-c2ccccc2)[nH]n1-c1nc2ccccc2s1 do in these assays?
BJeLR viability: -1; Sa ugtP lethal: 91*; Sa RN4220 lethal: 80; PfHsp40 rescue: -1; SARS 3CLpro inh: 2

How did Cc1nc(-c2cccc(NS(=O)(=O)c3ccccc3)c2)cs1 do in these assays?
BJeLR viability: -1; Sa ugtP lethal: 25; Sa RN4220 lethal: 6; PfHsp40 rescue: 0; SARS 3CLpro inh: 6

What do the screens show for `COc1cc(/C=C/c2nc3ccccc3c(=O)n2-c2cccc(O)c2)ccc1O`?
BJeLR viability: 1; Sa ugtP lethal: 99*; Sa RN4220 lethal: 99*; PfHsp40 rescue: -1; SARS 3CLpro inh: -3

What do the screens show for `Oc1ccc(/C=N/Nc2ccc(C(F)(F)F)cn2)c(O)c1`?
BJeLR viability: 17; PfHsp40 rescue: 421*; SARS 3CLpro inh: 7

Results for CCOC(=O)c1c(N)sc(-c2ccccc2)c1C ?
BJeLR viability: -1; Sa ugtP lethal: 50; Sa RN4220 lethal: 11; PfHsp40 rescue: 6; SARS 3CLpro inh: 6

How did Cc1ccc(NC(=O)CSc2nnc(NC(=O)CN3CCOCC3)s2)cc1 do in these assays?
BJeLR viability: -5; Sa ugtP lethal: 0; Sa RN4220 lethal: 1; PfHsp40 rescue: 1; SARS 3CLpro inh: -5

What do the screens show for `CCN(CC)S(=O)(=O)c1cccc(NC(=O)C(=O)c2c(-c3ccccc3)cc3ccccn23)c1`?
BJeLR viability: 0; Sa ugtP lethal: -12; Sa RN4220 lethal: 11; PfHsp40 rescue: 2; SARS 3CLpro inh: 9

Results for CC[n+]1c(C)sc2c3ccsc3ccc21 ?
BJeLR viability: 2; Sa ugtP lethal: 5; Sa RN4220 lethal: 5; PfHsp40 rescue: 0; SARS 3CLpro inh: 5

How did CCOc1ccc(NC(=S)NNc2ccnc3cc(Cl)ccc23)cc1 do in these assays?
BJeLR viability: 4; Sa ugtP lethal: -1; Sa RN4220 lethal: 0; PfHsp40 rescue: 4; SARS 3CLpro inh: 1

What do the screens show for `Clc1ccc(C(c2ccccc2Cl)C(Cl)Cl)cc1` (stereo unspecified)?
Sa ugtP lethal: 93*; Sa RN4220 lethal: -9; PfHsp40 rescue: 7

What do the screens show for `Cc1c(C(=O)N2CCC(C)CC2)cccc1[N+](=O)[O-]`?
BJeLR viability: -3; Sa ugtP lethal: 5; Sa RN4220 lethal: 9; PfHsp40 rescue: -2; SARS 3CLpro inh: 2

How did Cc1ccc(C=NNc2ccc([N+](=O)[O-])cn2)cc1 do in these assays?
Sa ugtP lethal: -11; Sa RN4220 lethal: 0; PfHsp40 rescue: 36*

How did CCCCCCCCCCOC(=O)Cn1c(COc2cccc(C)c2)[n+](C)c2ccccc21 do in these assays?
BJeLR viability: 3; PfHsp40 rescue: 213*; SARS 3CLpro inh: -2

Results for CN(C)CCOc1ccc(/C(=C(/CCCl)c2ccccc2)c2ccccc2)cc1 ?
BJeLR viability: -9; PfHsp40 rescue: 1

Results for O=c1c(Cl)c(Cl)cnn1Cc1nnc(-c2ccc(Cl)cc2)o1 ?
BJeLR viability: 4; Sa ugtP lethal: -15; Sa RN4220 lethal: 7; PfHsp40 rescue: 236*; SARS 3CLpro inh: 2

How did Cc1c(Cc2c(Cl)cccc2Cl)c(=O)ccn1C(C)c1ccccc1 (stereo unspecified) do in these assays?
Sa ugtP lethal: 99*; Sa RN4220 lethal: 98*; PfHsp40 rescue: 52*; SARS 3CLpro inh: -1

How did CCCCCCCCOC(=O)C1=C(C)Nc2nnnn2C1c1cccs1 (stereo unspecified) do in these assays?
BJeLR viability: 1; Sa ugtP lethal: 49; Sa RN4220 lethal: -1; PfHsp40 rescue: 76*; SARS 3CLpro inh: 6

What do the screens show for `CCCCN(CC(=O)NC1CC1)S(=O)(=O)c1ccc(OCC)cc1`?
Sa ugtP lethal: 1; Sa RN4220 lethal: 1; PfHsp40 rescue: 0

What do the screens show for `Cc1nnc(SCC(=O)NC2CC2)s1`?
BJeLR viability: -6; Sa ugtP lethal: 3; Sa RN4220 lethal: -1; PfHsp40 rescue: 0; SARS 3CLpro inh: -2

How did CCOc1ccc(Nc2nc(N3CCCCC3)nc(N3CCCCC3)n2)cc1 do in these assays?
BJeLR viability: -12; Sa ugtP lethal: 92*; Sa RN4220 lethal: -2; PfHsp40 rescue: -1; SARS 3CLpro inh: 0
